This is an account of results in PMC8384837, “Expanding the binding specificity for RNA recognition by a PUF domain”.

What all share (test): yeast three-hybrid, YBZ-1, SC-Leu-His + 0.5 mM 3-AT, 4 days
Common to all, as to settings: tags: N-Gal4 AD-HA kept; label: inside an RPR1-promoter hybrid RNA with tandem MS2 sites; ssRNA

Test [1] deals with PUM1 PUF domain R8-RRK (Homo sapiens, UniProt Q14671 828-1176, N1122R;Y1123R;Q1126K). The essentials: (§1)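 The interaction score is the logarithmic change in variant frequency from input to selection. It uses log2, with a pseudocount of 1 for absent variants, and frequencies came from PCR-amplified, Illumina-sequenced repeat regions. The libraries were Pumilio-1 PUF domains randomized at the three base-contacting residues per repeat, co-expressed with matching RNA elements in strain YBZ-1 (LexA–MS2 coat fusion, HIS3 reporter). Plating lasted four days on SC-Leu (input) or SC-Leu-His + 0.5 mM 3-AT (selection).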

Test [2] addresses T1, PUM1 PUF domain R6-CYQ (Homo sapiens, UniProt Q14671 828-1176, N1043C).
T1 sequence: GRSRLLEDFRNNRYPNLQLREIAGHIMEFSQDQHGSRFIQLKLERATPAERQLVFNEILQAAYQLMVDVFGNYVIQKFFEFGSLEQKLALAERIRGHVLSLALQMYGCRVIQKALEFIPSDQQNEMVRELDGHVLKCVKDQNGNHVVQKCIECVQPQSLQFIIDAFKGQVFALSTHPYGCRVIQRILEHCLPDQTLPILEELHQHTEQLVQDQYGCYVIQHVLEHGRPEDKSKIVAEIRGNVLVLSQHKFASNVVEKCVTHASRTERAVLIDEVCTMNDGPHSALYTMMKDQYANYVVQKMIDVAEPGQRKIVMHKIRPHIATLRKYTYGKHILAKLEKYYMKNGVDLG
The gist of the method: as §1

Test [3] concerns the target PUM1 PUF domain R5-RKN (Homo sapiens, UniProt Q14671 828-1176, C1007R;R1008K;Q1011N). The gist of the method: as §1
Test [4] deals with PUM1 PUF domain R4-GPA (Homo sapiens, UniProt Q14671 828-1176, N971G;H972P;Q975A). The essentials:
as §1

For test [5], the target named is PUM1 PUF domain R4-PYG (Homo sapiens, UniProt Q14671 828-1176, N971P;H972Y;Q975G). The gist of the method:
as §1

Test [6] addresses PUM1 PUF domain R4-CMG (Homo sapiens, UniProt Q14671 828-1176, N971C;H972M;Q975G). The essentials:
as §1

The target in test [7] is PUM1 PUF domain R3-TFP (Homo sapiens, UniProt Q14671 828-1176, C935T;R936F;Q939P). The gist of the method:
as §1

Test [8] addresses PUM1 PUF domain R3-RQV (Homo sapiens, UniProt Q14671 828-1176, C935R;R936Q;Q939V). The gist of the method: as §1
Test [9] concerns the target T2, PUM1 PUF domain R6-GHR (Homo sapiens, UniProt Q14671 828-1176, N1043G;Y1044H;Q1047R).
T2 sequence: T1 sequence with C216G, Y217H, Q220R
The essentials:
as §1

In test [10] the target is PUM1 PUF domain R5-TNG (Homo sapiens, UniProt Q14671 828-1176, C1007T;R1008N;Q1011G). The gist of the method:
as §1

Changes are numbered by the printed parent chain.

Regarding “GGCUAGAACUAGUGGAUCCCCCGGCGCCCGGCGGCUCGAGCCCGGGUAAGCGUAAAUAGUCUGCAUGCCGCCGGGCGCCAUGCCUGCAGGUCGACUCUAGAAAACAUG”, the binding signal in test [1] was 5.29 log2 enrichment (interaction score).
Take “GGCUAGAACUAGUGGAUCCCCCGGCGCCCGGCGGCUCGAGCCCGGGUAAGUGAAAAUAGUCUGCAUGCCGCCGGGCGCCAUGCCUGCAGGUCGACUCUAGAAAACAUG”: the binding signal in test [2] is 6 log2 enrichment (interaction score).
Consider “GGCUAGAACUAGUGGAUCCCCCGGCGCCCGGCGGCUCGAGCCCGGGUAAGUGUCAAUAGUCUGCAUGCCGCCGGGCGCCAUGCCUGCAGGUCGACUCUAGAAAACAUG”, for which the binding signal in [3] is 2.84 log2 enrichment (interaction score).
Consider “GGCUAGAACUAGUGGAUCCCCCGGCGCCCGGCGGCUCGAGCCCGGGUAAGUGUACAUAGUCUGCAUGCCGCCGGGCGCCAUGCCUGCAGGUCGACUCUAGAAAACAUG”, for which the binding signal in test [4] is 2.05 log2 enrichment (interaction score); in test [5], 6.89 log2 enrichment (interaction score); in test [6], 2.47 log2 enrichment (interaction score).
On to “GGCUAGAACUAGUGGAUCCCCCGGCGCCCGGCGGCUCGAGCCCGGGUAAGUGUAAUUAGUCUGCAUGCCGCCGGGCGCCAUGCCUGCAGGUCGACUCUAGAAAACAUG”, for which the binding signal in [7] was 3.79 log2 enrichment (interaction score); in [8] it was 4.16 log2 enrichment (interaction score).
In the case of “GGCUAGAACUAGUGGAUCCCCCGGCGCCCGGCGGCUCGAGCCCGGGUAAGUGUAAAUAGUCUGCAUGCCGCCGGGCGCCAUGCCUGCAGGUCGACUCUAGAAAACAUG”, the binding signal in test [7] is 4.82 log2 enrichment (interaction score); in test [9] it was 3.81 log2 enrichment (interaction score); in test [1], 4.75 log2 enrichment (interaction score); in test [4] it was 3.16 log2 enrichment (interaction score); in test [5] it was 5.58 log2 enrichment (interaction score); in [6] it was 3.4 log2 enrichment (interaction score).
Turning to “GGCUAGAACUAGUGGAUCCCCCGGCGCCCGGCGGCUCGAGCCCGGGUAAGUGUUAAUAGUCUGCAUGCCGCCGGGCGCCAUGCCUGCAGGUCGACUCUAGAAAACAUG”, the binding signal in test [10] was 3.75 log2 enrichment (interaction score).
Take “GGCUAGAACUAGUGGAUCCCCCGGCGCCCGGCGGCUCGAGCCCGGGUAAGUGUAUAUAGUCUGCAUGCCGCCGGGCGCCAUGCCUGCAGGUCGACUCUAGAAAACAUG”: the binding signal in [4] was 1.91 log2 enrichment (interaction score); in test [5] it was 7.83 log2 enrichment (interaction score).
Take “GGCUAGAACUAGUGGAUCCCCCGGCGCCCGGCGGCUCGAGCCCGGGUAAGUGCAAAUAGUCUGCAUGCCGCCGGGCGCCAUGCCUGCAGGUCGACUCUAGAAAACAUG”: the binding signal in [9] was 2.2 log2 enrichment (interaction score).
